# Results reported in PubChem BioAssay AID2732 (Emory University Molecular Libraries Screening Center, 2010).
# Out of some 220,000 compounds screened, about 8,200 (3.7%) were called active. What follows is part of a selection rich in actives, with near analogues and random picks from the rest. Unmarked numbers belong to inactive results.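 The calls were made as follows: active = compounds that reduced the stress-induced luciferase reporter signal by more than about 70% of percent inhibition (limit read from the data); inactive = the rest.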
# Assay: blockers of ER-stress CHOP reporter expression – cell-based, unfolded protein response, luciferase reporter, primary screen (AID 2732);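 also: 0% = tunicamycin plus vehicle and 100% = wells without tunicamycin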
# Details: CHO-K1 CHOP-promoter luciferase, tunicamycin-induced, 15-18 h; at 10 µM; hits give high values
row,Structure (SMILES),inhibition
1,CCCCc1nc(NCc2ccccc2)c(C#N)c2c1CCCC2,54.3%
2,S=C(NNC(=S)NC1CC2CCC1C2)NC1CC2C=CC1C2 (stereo not given),12.8%
3,COc1cc(N2C(=O)CC3(CCCC3)CC2=O)cc(OC)c1OC,-7%
4,Cn1nnnc1SCc1cc(=O)[nH]c2ccccc12,6.42%
5,C=CCSC(CC)(CC)C(N)=O,4.32%
6,O=C1NC(Nc2nc3ccccc3s2)(C(F)(F)F)C(=O)N1C1CCCCC1 (stereo not given),78.6% (active)
7,O=[N+]([O-])c1c(NCCO)cc(Sc2nc3ccccc3s2)c2nonc12,108% (active)
8,CCN(CC)S(=O)(=O)c1ccc(Cl)c(NC(=O)c2ccncc2)c1,4.4%
9,CCOC(=O)C1=C(c2ccc(OC)cc2)C(=O)c2ccccc2C1=O,102% (active)
10,CNC1(c2nnnn2-c2c(C)cccc2C)CCOC(C)(C)C1 (stereo not given),1.67%
11,CCOC(=O)N1CCN(C(=O)C2CCN(c3ncnc4c3sc3cccc(F)c34)CC2)CC1,85.7% (active)
12,S=c1[nH]nc(-c2ccncc2)n1/N=C/c1ccccc1Cl,9.19%
13,COc1cc(OC)c2ccc(=O)oc2c1C(CCN1CCN(c2ccccc2)CC1)c1ccc2c(c1)OCO2 (stereo not given),6.77%
14,O=C(O)/C=C/c1ccc2c(c1)OCCO2,-23.6%
15,CCc1nc2sc3c(Cl)ncnc3c2c2c1CCCC2,-17.1%
16,CC(=O)N/C(=C\c1ccc(F)cc1)C(=O)NC(Cc1ccccc1)C(=O)O (stereo not given),2.9%
17,CCOC(=O)C1CCN(c2c(Nc3cc(C)cc(C)c3)c(=O)c2=O)CC1,4.73%
18,O=[N+]([O-])c1cc(Cl)cc(/C=N/NC(=S)Nc2cc(S(=O)(=O)N3CCOCC3)ccc2Cl)c1O,24.1%
19,O=C1N(c2ccccc2)C(=Nc2ccccc2)SC12CC2,-17.1%
20,CCOC(=O)N1CCN(c2c(NCCN3CCN(c4ccccc4F)CC3)c(=O)c2=O)CC1,18.8%
21,S=c1[nH]nc(-c2cccnc2)n1/N=C/C(Cl)=C\c1ccccc1,-39.3%
22,CCOCc1nnc(NC(=O)CSc2ccc(C)cc2)s1,12.8%
23,Cc1cc(C(=O)NNS(=O)(=O)c2ccccc2C(F)(F)F)nn1C(C)(C)C,14.2%
24,O=C(O)C1CC=CCC1C(=O)Nc1ccccc1C(=O)N1CCN(c2ccccc2)CC1 (stereo not given),12.7%

row,Structure (SMILES),inhibition
1,CCOc1cc2[nH]c(=S)n(Cc3ccc(C(=O)NCCOC)cc3)c(=O)c2cc1OCC,9.91%
2,COC(=O)C(NC(=O)c1ccc(OC)cc1)(Nc1ncc(S(=O)(=O)c2ccc([N+](=O)[O-])cc2)s1)C(F)(F)F (stereo not given),-14.3%
3,Cc1nn(-c2ccccc2)c2sc(C(=O)N(Cc3ccco3)C(C)C(=O)NC(C)(C)C)cc12 (stereo not given),80.4% (active)
4,N#Cc1c(NCCO)ccc([N+](=O)[O-])c1NCCO,14.8%
5,COc1ccc(CN2CCOC2=O)cc1OC,-5.21%
6,O=C(NC1CCN(Cc2ccccc2)CC1)c1ccccc1F,22.9%
7,O=c1oc(-c2ccccc2NS(=O)(=O)c2ccc(Cl)cc2)nc2ccccc12,21%
8,CCOC(=O)C(=CNNc1ccsc1C(=O)OC)C(=O)OCC,8.45%
9,Cc1nc(SCC(=O)Nc2cc(C)on2)c2c(C)c(C)sc2n1,69.6%
10,Cc1ccc(N2C(=O)CC(Nc3cccc4ccccc34)C2=O)cc1 (stereo not given),74.7% (active)
11,CC(=O)Nc1nc(C)c(-c2csc(Nc3ccc(S(N)(=O)=O)cc3)n2)s1,18.6%
12,Cc1nc2ccccc2cc1O,-6.19%
13,CC1=NOC(=O)/C1=C\c1ccccc1,-18.4%
14,O=S(=O)(NC(=S)Nc1ccccc1)c1ccc(F)cc1,-27.1%
15,O=[N+]([O-])c1ccc(NCCCN2CCOCC2)c(Cl)c1,13%
16,CCOc1ccc(S(=O)(=O)N2CCCCCC2)c2ccccc12,71.1% (active)
17,CCN(CC)CCCN=Cc1c(O)n(-c2ccc(C)cc2)c(=O)c2ccccc12,6.14%
18,O=C(CSc1nnc(Nc2ccccc2)s1)Nc1cccnc1Cl,-4.1%
19,O=C(CCc1ccccc1)Nc1ncc([N+](=O)[O-])s1,-9.45%
20,CN(C)C(=S)Nc1ccc(Br)cc1Cl,-7.26%
21,Fc1ccc(-n2c(Cc3ccccc3)nnc2SCc2nc(-c3ccc(Cl)cc3)no2)cc1,82.2% (active)
22,COC(=O)/C=C\C(=O)Nc1cccc([N+](=O)[O-])c1,107% (active)
23,O=C(NCc1cccnc1)c1ccc(CS(=O)(=O)c2ccc(Br)cc2)o1,61.7%
24,CCOC(=O)c1cnc(COc2ccccc2Cl)[nH]c1=O,-0.7%

row,Structure (SMILES),inhibition
1,Clc1cccc(N=C2NN=C(c3ccc4c(c3)OCCO4)CS2)c1,10.5%
2,Cc1ccc(NS(=O)(=O)c2ccc(N/N=C/c3ccccc3OCC(=O)O)c([N+](=O)[O-])c2)c(C)c1,-8.85%
3,CC1(C)CCSC(/C=C/c2ccccc2)=N1,-147%
4,CCc1nnc(NC(=O)c2sc3nc(C)cc(COC)c3c2N)s1,-32%
5,COCCn1c(CN(Cc2ccccc2)Cc2ccccc2)nc2c1c(=O)n(C)c(=O)n2C,63.3%
6,NCCCCCC(=O)N/N=C/c1ccc2nccnc2c1,16.6%
7,O=C(CCl)N(Cc1cccc([N+](=O)[O-])c1)c1cccc(Cl)c1,105% (active)
8,O=C1OC(/C=C/c2ccccc2)=NC/1=C/c1ccco1,0.75%
9,CN1C(=O)/C(=C/c2ccc(C(=O)NC3CCCC3)cc2)Oc2ccccc21,101% (active)
10,CCOC(=O)c1ccc2c(c1)nc(C)n2CC,3.33%
11,c1ccc(CCN2CN=C(Nc3nc4ccccc4o3)NC2)cc1,94.3% (active)
12,CCc1cc(Br)ccc1NC(=O)C1CCCO1 (stereo not given),-17.3%
13,CC(C)Oc1ccc(CCC(=O)NNC(=S)NCc2ccccc2)cc1,6.72%
14,CCN1CCN(c2nc(Nc3cccc(F)c3)nc(N)c2[N+](=O)[O-])CC1,3.99%
15,CCOC(=O)CN(Cc1ccc(OC)c(OC)c1)S(=O)(=O)c1ccc(OC)cc1,-1.05%
16,C=CCn1c(SCc2c(C)noc2C)nc2sc3c(c2c1=O)CCC(C)C3 (stereo not given),25.9%
17,C[n+]1ccccc1C1CCCC/C1=N\Nc1ccc([N+](=O)[O-])cc1[N+](=O)[O-] (stereo not given),8.15%
18,Clc1ccc(Cc2nnc(-c3cccs3)o2)cc1,-8.41%
19,Cc1ccc(C(=O)Cn2cc([N+](=O)[O-])nc2C)cc1,2.6%
20,CCOC(=O)c1c(C2CC2)csc1NC(=O)CSCc1c(C)noc1C,50.5%
21,CCn1c(SCC(=O)N/N=C/c2ccccc2OCC(=O)O)nnc1-c1ccc(C(C)(C)C)cc1,4.75%
22,CSc1sc(C(=O)NNC(=O)c2ccc(Cl)cc2)c2c1C=CCC2,0.19%
23,CCNc1nc(SCCOc2ccccc2)nc(N(C)C)n1,90.8% (active)
24,CCCN(CC1COc2ccccc2O1)C(=S)Nc1ccc(C)cc1 (stereo not given),28.3%

row,Structure (SMILES),inhibition
1,O=C1C=C(c2ccc(Cl)cc2)C(=O)N1Nc1ccccc1,108% (active)
2,Cc1cnc(C(=O)OCC(=O)NCCCc2ccccc2)cn1,4.94%
3,CCOC(=O)c1c(NC(=O)CNC2CCCc3ccccc32)sc(C(N)=O)c1C (stereo not given),95.9% (active)
4,CC(C)Sc1nnc([C@H](Cc2ccccc2)NC(=O)OC(C)(C)C)o1,11.1%
5,CC(Nc1nc(N2CCCC2)nc2ccccc12)c1ccccc1 (stereo not given),34.2%
6,O=C(C[n+]1cc(-c2ccc(Cl)c(Cl)c2)n2c1CCC2)c1cccs1,-8.35%
7,Cc1[nH]nc(-c2ccc(OCc3cnn(-c4ccccc4)c3)cc2O)c1Oc1ccc(Cl)cc1,51.5%
8,Cc1nn(Cc2ccc(Cl)cc2)c(Cl)c1/C=N/NC(=O)c1cccnc1,-12.2%
9,Cc1ccc(C2(C(F)(F)F)N=C3Sc4cc(C)cc(C)c4N3C(=O)N2)cc1 (stereo not given),76.7% (active)
10,CN(C)c1nc(=Nc2cccc(Cl)c2)ss1,74.4% (active)
11,Cc1ccc(-n2c(=O)cc(N3CCN(Cc4ccccc4)CC3)[nH]c2=O)cc1,-31.4%
12,O=c1[nH]c(SCc2cccc(F)c2)nc2ccccc12,8.81%
13,O=c1c2ccccc2c(-c2ccccc2)nn1Cc1ccccc1,43.8%
14,Cc1ccc(-n2nc(C)c(/C=N/NC(=O)c3cccs3)c2Cl)cc1,99.7% (active)
15,Cc1cc(C)n(CC(C)NCc2c(C(=O)N3CCOCC3)nc3c(C)cccn23)n1 (stereo not given),11.3%
16,Cc1cc(C)cc(NC(=O)NC2CCN(CC(=O)Nc3cccc(Cl)c3C)CC2)c1,14.5%
17,COc1cccc(C2c3[nH]c4ccccc4c3CCN2Cc2cccc(C)n2)c1 (stereo not given),8.45%
18,Cc1ccc2nc(-c3ccccc3)cc(C(=O)O)c2c1,-1.51%
19,COc1cc2[nH]c(=S)n(Cc3ccc(F)cc3)c(=O)c2cc1OC,90.9% (active)
20,O=[N+]([O-])c1ccccc1NCc1ccccc1Cl,34.1%
21,Cn1c(=O)c(=O)n(C)c2cc(S(=O)(=O)NCCN3CCN(c4ccccc4F)CC3)ccc21,10.2%
22,CCOC(=O)C1(S(=O)(=O)c2ccccc2)CCN(Cc2ccccc2)CC1,-6.62%
23,N#CNC1=NCN(CCc2ccccc2)CN1,-32.6%
